PubChem BioAssay (EPA / NIEHS)
Active and inactive are the calls of the source. How the source made its calls: active means hit-call score of the fitted dose curve at least 0.9, where 1 is the maximum; inactive means score below 0.9.

Read-out: Forkhead box O3 (FOXO3), FOXO3 (gene 2309)
Experiment: LTEA_HepaRG_FOXO3: Life Technologies and Expression Analysis (LTEA) Assay for Forkhead box O3 (FOXO3) using HepaRG (AID 2283459)
Conditions: mRNA level, 48 h; actives raise or lower the signal
Procedure: LTEA_HepaRG is a cell based, multiplexed-readout assay that uses HepaRG, a human liver cell line, with measurements taken at 48 hours after chemical dosing on a 96-well plate.LTEA_HepaRG_FOXO3 is one of 102 assay component(s) measured in the LTEA HepaRG cell culture assay. It is a marker of Cell proliferation, survival, death.Data from the assay component LTEA_HepaRG_FOXO3 was analyzed into 1 endpoint. This assay endpoint, LTEA_HepaRG_FOXO3, was analyzed with bidirectional fitting relative to DMSO as the negative control and baseline of activity. Using a type of inducible reporter, measures of mRNA induction for gain or loss-of-signal activity can be used to understand regulation of transcription factor activity. To generalize the intended target to other relatable targets, this assay endpoint is annotated to the dna binding intended target family, where the subfamily is forkhead box protein.
A total of 1060 chemcials from the ToxCast library were tested in eight-point concentration-response experiments. Cell culture and cytotoxicity assays were conducted at Thermo Fisher Scientific's Custom Services facility (Madison, WI). A single lot of human HepaRG cells (Thermo Fisher Scientific, Frederick, MD) was used for the cell culture experiments. 96-well format collagen type I coated plates of human HepaRG cells were prepared using established methods. Briefly, cryopreserved HepaRG cells were thawed, plated at a density of approximately 100,000 cells/well in HepaRG Thaw, Plate, and General Purpose media (HPRG770, Thermo Fisher Scientific), and incubated for 48 hours. 0.5% DMSO was selected as vehicle control to balance the requisite need of DMSO in HepaRG cultures to maintain differentiation (for example, baseline metabolism, proportions of hepatocytes vs. cholangiocytes), while enabling further hepatic receptor pathway activation (for example, PXR and CAR) in response to chemical exposure. 48 hours after plating, the culture medium was replaced with HepaRG Serum-Free Incudtion Media. Cells were exposed to each test chemical in duplicate and maintained in CO2 incubators for another 48 hours. Chemical plates were thawed to room temperature and 200x concentrations of treatment groups were prepared. 8-point conentration-reponse curves were made with the highest exposure at 100 uM, followed by half-log dilutions, all in 0.5% DMSO. Each test plate contained variouse controls, induction positive controls (1mM phenobarbital), cytotoxicity positive controls ([…] aflatoxin B1), vehicle controls (0.5% DMSO), and total lysis controls (0.5% DMSO). Cell morphology images were taken using an Essen IncuCyte FLR automated microscope, with six 96-well plates imaged in about 24 minutes. Images were captured and exported and JPEG files. Spent culture media was transfered to black-well plates for the LDH assay, and remaining media was sorted at -80 C for later use. Cells were treated with RLT buffer and frozen until shipped for gene expression analysis. Total RNA was isolated from the cell suspension in 75 uL of Buffer RLT (Qiagen, Germantown, MD 20874) by Quintiles/Expression Analysis (Durham, NC) using a custom isolation procedure. Total RNA from each plate well was transferred to a preamplification plate. Fluidigm's 96.96 Dynamic ArrayTM (Fluidigm, Amsterdam, the Netherlands) technology was used for gene expression analyses by quantitative reverse transcription polymerase chain reaction (qRT-PCR, performed by Quintiles/Expression Analysis, Durham, NC)89. Standard TaqManTM Assays (Applied Biosystems/ThermoFisher Scientific, Foster City, CA) were used to assess the expression of 93 genes selected based on their selectivity and sensitivity to important hepatic receptors known to be modulated by environmental chemicals; importance in human hepatocyte functionality; and hepatotoxicity. […]

Row | Structure (SMILES) | outcome | AC50
1 | CC(C)(C)C(=O)C(Oc1ccc(Cl)cc1)n1cncn1 (stereo not given) | inactive | 
2 | Nc1c(Cl)c(F)nc(OCC(=O)O)c1Cl | inactive | 
3 | O=C(O)c1c(Cl)ccc2cc(Cl)cnc12 | inactive | 
4 | CN=C=S | inactive | 
5 | CCOC(=O)C(C)OC(=O)c1cc(Oc2ccc(C(F)(F)F)cc2Cl)ccc1[N+](=O)[O-] (stereo not given) | inactive | 
6 | COc1cc(OC)nc(NC(=O)NS(=O)(=O)c2ncccc2OCC(F)(F)F)n1 | inactive | 
7 | CCOP(=O)(OCC)Oc1nc(Cl)c(Cl)cc1Cl | inactive | 
8 | O=P(O)(O)CCCl | inactive | 
9 | CCN(CC)c1nc(C)cc(OP(=S)(OC)OC)n1 | inactive | 
10 | CCSC(=O)N1CCCCCC1 | inactive | 
11 | CCCCC(C#N)(Cn1cncn1)c1ccc(Cl)cc1 (stereo not given) | inactive | 
12 | O=C(Nc1ccccc1-c1ccc(Cl)cc1)c1cccnc1Cl | inactive | 
13 | COC(=O)NS(=O)(=O)c1ccc(N)cc1 | inactive | 
14 | COP(=S)(OC)SCn1nnc2ccccc2c1=O | inactive | 
15 | Cn1c(-c2ccccc2)cc(-c2ccccc2)[n+]1C |  | 2.57 µM (active)
16 | COc1ccc(-c2ccccc2)cc1NNC(=O)OC(C)C | inactive | 
17 | CCCN(CC)CC1COC2(CCC(C(C)(C)C)CC2)O1 (stereo not given) | inactive | 
18 | COCC(=O)N(c1c(C)cccc1C)C(C)C(=O)OC (stereo not given) | inactive | 
19 | CC(C)Oc1cccc(NC(=O)c2ccccc2C(F)(F)F)c1 | inactive | 
20 | COC(=O)c1c(C(F)F)nc(C(F)(F)F)c(C2=NCCS2)c1CC(C)C | inactive | 

Row | Structure (SMILES) | outcome | AC50
21 | CC1(C)C(C=C(Cl)Cl)C1C(=O)OC(C#N)c1cccc(Oc2ccccc2)c1 (stereo not given) | inactive | 
22 | CC(C)C1(C)N=C(c2ncccc2C(=O)O)NC1=O (stereo not given) | inactive | 
23 | CCN(CC)C(=O)C(C)Oc1cccc2ccccc12 (stereo not given) | inactive | 
24 | CN/C(=N\[N+](=O)[O-])NCc1cnc(Cl)s1 | inactive | 
25 | CNC(=O)N(C)c1nnc(C(C)(C)C)s1 | inactive | 
26 | CO/N=C(/C1=NOCCO1)c1ccccc1Oc1ncnc(Oc2ccccc2Cl)c1F | inactive | 
27 | Clc1nc(Cl)nc(Nc2ccccc2Cl)n1 | inactive | 
28 | CNC(=O)Oc1cccc2ccccc12 | inactive | 
29 | O=c1n(Cl)c(=O)n(Cl)c(=O)n1Cl | inactive | 
30 | CC(C)N1C(=O)c2ccccc2NS1(=O)=O | inactive | 
31 | CS(=O)(=O)c1cc(C(F)(F)F)ccc1C(=O)c1cnoc1C1CC1 | inactive | 
32 | Nc1c(Cl)c(Cl)nc(C(=O)O)c1Cl | inactive | 
33 | COC(=O)NC(=S)Nc1ccccc1NC(=S)NC(=O)OC | inactive | 
34 | CS(=O)(=O)c1ccc(C(=O)C2C(=O)CCCC2=O)c([N+](=O)[O-])c1 | inactive | 
35 | OC(c1ccc(Cl)cc1)(c1ccc(Cl)cc1)C(Cl)(Cl)Cl | inactive | 
36 | CCCC(=NOCC)C1=C(O)CC(CC(C)SCC)CC1=O (stereo not given) | inactive | 
37 | COCc1cnc(C2=NC(C)(C(C)C)C(=O)N2)c(C(=O)O)c1 (stereo not given) | inactive | 
38 | CCC(C)n1c(=O)[nH]c(C)c(Br)c1=O (stereo not given) |  | 14.3 µM (active)
39 | COc1cc(Cl)c(OC)cc1Cl | inactive | 
40 | CC1(C)CON(Cc2ccccc2Cl)C1=O | inactive | 
